# Laboratory results as given in the supplement of paper PMC4466140.
# Molecular target: AgAbp1
# Experiment: SPOT peptide array binding signal intensity (averaged, normalized) (arbitrary units (background-subtracted, floor 0; scale differs between SH3 domains)); higher = stronger binding of the SH3 domain to the peptide
# Description: (§1)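 GST-tagged SH3 domains from S. cerevisiae (Sc), A. gossypii (Ag), C. albicans (Ca) and S. pombe (Sp) were incubated at 10 ug/ml overnight at 4 C on cellulose SPOT membranes carrying 292 synthetic 15-mer peptides mined from the S. cerevisiae proteome (cysteines replaced by serines). Binding was detected with anti-GST antibody, HRP secondary and chemiluminescence, quantified with Genespotter, and reported as normalized spot intensities averaged over biological replicates.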
row,Binder,SPOT peptide array binding signal intensity
1,RSKRLFPVRPMATAH,39.5

# Molecular target: AgBbc1
# Experiment: as above
# Description: as §1
row,Binder,SPOT peptide array binding signal intensity
1,RSKRLFPVRPMATAH,36.2

# Molecular target: AgBem1-D1
# Experiment: as above
# Description: as §1
row,Binder,SPOT peptide array binding signal intensity
1,RSKRLFPVRPMATAH,89

# Molecular target: AgBzz1-D1
# Experiment: as above
# Description: as §1
row,Binder,SPOT peptide array binding signal intensity
1,RSKRLFPVRPMATAH,13

# Molecular target: AgBzz1-D2
# Experiment: as above
# Description: as §1
row,Binder,SPOT peptide array binding signal intensity
1,RSKRLFPVRPMATAH,11.5

# Molecular target: AgCyk3
# Experiment: as above
# Description: as §1
row,Binder,SPOT peptide array binding signal intensity
1,RSKRLFPVRPMATAH,3

# Molecular target: AgFus1
# Experiment: as above
# Description: as §1
row,Binder,SPOT peptide array binding signal intensity
1,RSKRLFPVRPMATAH,190

# Molecular target: AgHof1
# Experiment: as above
# Description: as §1
row,Binder,SPOT peptide array binding signal intensity
1,RSKRLFPVRPMATAH,3.5

# Molecular target: AgHse1
# Experiment: as above
# Description: as §1
row,Binder,SPOT peptide array binding signal intensity
1,RSKRLFPVRPMATAH,632

# Molecular target: AgLsb1
# Experiment: as above
# Description: as §1
row,Binder,SPOT peptide array binding signal intensity
1,RSKRLFPVRPMATAH,3

# Molecular target: AgLsb4
# Experiment: as above
# Description: as §1
row,Binder,SPOT peptide array binding signal intensity
1,RSKRLFPVRPMATAH,51

# Molecular target: AgMyo5
# Experiment: as above
# Description: as §1
row,Binder,SPOT peptide array binding signal intensity
1,RSKRLFPVRPMATAH,0.5

# Molecular target: AgNbp2
# Experiment: as above
# Description: as §1
row,Binder,SPOT peptide array binding signal intensity
1,RSKRLFPVRPMATAH,218

# Molecular target: AgRvs167
# Experiment: as above
# Description: as §1
row,Binder,SPOT peptide array binding signal intensity
1,RSKRLFPVRPMATAH,4.33

# Molecular target: AgSho1
# Experiment: as above
# Description: as §1
row,Binder,SPOT peptide array binding signal intensity
1,RSKRLFPVRPMATAH,79

# Molecular target: AgSla1-D1-D2
# Experiment: as above
# Description: as §1
row,Binder,SPOT peptide array binding signal intensity
1,RSKRLFPVRPMATAH,469

# Molecular target: AgSla1-D3
# Experiment: as above
# Description: as §1
row,Binder,SPOT peptide array binding signal intensity
1,RSKRLFPVRPMATAH,10.2

# Molecular target: CaAbp1-D1
# Experiment: as above
# Description: as §1
row,Binder,SPOT peptide array binding signal intensity
1,RSKRLFPVRPMATAH,451

# Molecular target: CaAbp1-D2
# Experiment: as above
# Description: as §1
row,Binder,SPOT peptide array binding signal intensity
1,RSKRLFPVRPMATAH,414

# Molecular target: CaBbc1
# Experiment: as above
# Description: as §1
row,Binder,SPOT peptide array binding signal intensity
1,RSKRLFPVRPMATAH,128

# Molecular target: CaBem1-D1
# Experiment: as above
# Description: as §1
row,Binder,SPOT peptide array binding signal intensity
1,RSKRLFPVRPMATAH,7

# Molecular target: CaBzz1-D1
# Experiment: as above
# Description: as §1
row,Binder,SPOT peptide array binding signal intensity
1,RSKRLFPVRPMATAH,53

# Molecular target: CaBzz1-D2
# Experiment: as above
# Description: as §1
row,Binder,SPOT peptide array binding signal intensity
1,RSKRLFPVRPMATAH,51.5

# Molecular target: CaCyk3
# Experiment: as above
# Description: as §1
row,Binder,SPOT peptide array binding signal intensity
1,RSKRLFPVRPMATAH,64.5

# Molecular target: CaFus1
# Experiment: as above
# Description: as §1
row,Binder,SPOT peptide array binding signal intensity
1,RSKRLFPVRPMATAH,402

# Molecular target: CaHof1
# Experiment: as above
# Description: as §1
row,Binder,SPOT peptide array binding signal intensity
1,RSKRLFPVRPMATAH,≤ 0

# Molecular target: CaHse1
# Experiment: as above
# Description: as §1
row,Binder,SPOT peptide array binding signal intensity
1,RSKRLFPVRPMATAH,14.2

# Molecular target: CaLsb1
# Experiment: as above
# Description: as §1
row,Binder,SPOT peptide array binding signal intensity
1,RSKRLFPVRPMATAH,0.5

# Molecular target: CaLsb4
# Experiment: as above
# Description: as §1
row,Binder,SPOT peptide array binding signal intensity
1,RSKRLFPVRPMATAH,502

# Molecular target: CaMyo5
# Experiment: as above
# Description: as §1
row,Binder,SPOT peptide array binding signal intensity
1,RSKRLFPVRPMATAH,≤ 0

# Molecular target: CaNbp2
# Experiment: as above
# Description: as §1
row,Binder,SPOT peptide array binding signal intensity
1,RSKRLFPVRPMATAH,366

# Molecular target: CaRvs167
# Experiment: as above
# Description: as §1
row,Binder,SPOT peptide array binding signal intensity
1,RSKRLFPVRPMATAH,27.8

# Molecular target: CaRvs167-3
# Experiment: as above
# Description: as §1
row,Binder,SPOT peptide array binding signal intensity
1,RSKRLFPVRPMATAH,93.5

# Molecular target: CaSho1
# Experiment: as above
# Description: as §1
row,Binder,SPOT peptide array binding signal intensity
1,RSKRLFPVRPMATAH,544

# Molecular target: CaSla1-D1-D2
# Experiment: as above
# Description: as §1
row,Binder,SPOT peptide array binding signal intensity
1,RSKRLFPVRPMATAH,95

# Molecular target: CaSla1-D3
# Experiment: as above
# Description: as §1
row,Binder,SPOT peptide array binding signal intensity
1,RSKRLFPVRPMATAH,22

# Molecular target: ScAbp1
# Experiment: as above
# Description: as §1
row,Binder,SPOT peptide array binding signal intensity
1,RSKRLFPVRPMATAH,4
